Source: PubChem BioAssay
Hits are enriched below; roughly 3.8% of the tested compounds scored in any of these assays.
Jurkat NFkB inh: inhibitors of the PMA/ionomycin-induced NF-kB reporter in Jurkat cells | PMA/ionomycin-induced NF-kB luciferase reporter, luminescence | inhibition, % at 4 µM | hit rate 0.53% among 330,000 | AID 435003; in the data active means inhibition above about 50%
697 NFkB inh: lowers PMA/ionomycin-induced NF-kB signal in 697 B cells. 697 B-cell NF-kB luciferase reporter, 16 h. hit rate 0.33% among 330,000. inhibition, % at 4 µM; in the data active means inhibition above about 35%
Mdm2-MdmX inh: human Mdm2/MdmX binding inhibition | SaOS-2 split-luciferase Mdm2/MdmX complementation, luminescence | inhibition, % at 8 µM | hit rate 3% among 330,000;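 active means inhibition of at least 50% at 8 µM in the primary screen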
Shn3 inh set2: inhibitors of Schnurri-3 3'UTR reporter in osteoblasts; Clone20 osteoblast Shn3 3'UTR firefly luciferase, 24 h; hit rate 0.52% among 360,000; inhibition, % at 12.5 µM;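 active means mean inhibition of at least 75% with every replicate also reaching 75%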
Gli-Sufu antag: blocks Gli-Sufu signaling in a luciferase reporter. Sufu-KO-LIGHT fibroblasts, Gli luciferase reporter luminescence. inhibition, % at 5 µM. hit rate 0.74% among 340,000. AID 588413;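 active means inhibition above about 55%, limit read from the data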
Mdm2-MdmX conf: confirmation of human Mdm2/MdmX interaction inhibitors; shares compounds with Mdm2-MdmX inh; Mdm2-MdmX binding, luminescent assay; inhibition, % at 8 µM; hit rate 55% among 10,000; in the data active means inhibition above about 40%
FLuc counter: counter-screen for Mdm2/MdmX inhibitors: full-length luciferase; shares compounds with Mdm2-MdmX inh; SaOS-2 full-length luciferase counterscreen, luminescence; inhibition, % at 8 µM; hit rate 77% among 6,200;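 active means mean inhibition at 8 µM reaching about 37%, which flags the compound as non-specific, limit read from the data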;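 further: p53-null SaOS-2 cells with luciferase driven by a doxycycline-inducible promoter; compound on cells about two nights before reading with doxycycline added after day one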
Large screens that a line does not name were inactive (follow-up assays come after a bar, where shown).

COc1ccc(CCNC(=O)c2cc3c(=O)n4ccccc4nc3n(C3CCCCC3)c2=N)cc1OC	Mdm2-MdmX inh 58 | Mdm2-MdmX conf inactive
N/C(Cc1ccc(Cl)cc1)=N\OC(=O)c1cccc2ccccc12	Mdm2-MdmX inh 99 | Mdm2-MdmX conf 76 | FLuc counter 39
Cc1c(NC(=O)[C@@H](NC(=O)c2ccc(Cl)c([N+](=O)[O-])c2)C(C)C)c(=O)n(-c2ccccc2)n1C	none
Cc1cc(N2CCN(C)CC2)nc2ccc(NC(=O)c3ccc(Br)o3)cc12	none
CCCCCCn1c(=O)n2n(c1=O)C[C@]1(OC(=O)NCC3CCCCC3)CN(S(=O)(=O)c3ccc(C)cc3)C[C@]1(O)C2	none (no result: Jurkat NFkB inh, 697 NFkB inh, Mdm2-MdmX inh, Gli-Sufu antag)
CCOc1ccc(-c2nnc(SCC(=O)Nc3ccc4c(c3)c3ccccc3n4CC)n2N)cc1	Mdm2-MdmX inh 70.5 | Mdm2-MdmX conf 70.8 | FLuc counter inactive
CCS(=O)(=O)c1nnnn1-c1ccccc1S(C)(=O)=O	Mdm2-MdmX inh 60.2 (no result: Gli-Sufu antag) | Mdm2-MdmX conf 63.1 | FLuc counter inactive
COc1ccc(C(C)=O)cc1CSc1nnc(-c2ccc(Cl)cc2)n1-c1ccccc1	Mdm2-MdmX inh 63 | Mdm2-MdmX conf 49 | FLuc counter inactive
Cc1ccc(-c2cc(C(=O)NCc3ccccn3)c3ccccc3n2)cc1C	none
COc1ccc(C(=O)N/N=C(/C)c2cccc(NC(=O)c3ccccc3F)c2)cc1	Mdm2-MdmX inh 53 | Mdm2-MdmX conf inactive
C=CCNc1nc(NCc2ccccc2)c(C#N)c2c1CN(C)CC2	Mdm2-MdmX inh 73.8 | Mdm2-MdmX conf 51.5 | FLuc counter 61.3
COc1ccc(CNC(=O)C[C@H]2C[C@H](C(=O)N3CCCCC3)[C@@]3(CCc4ccccc4)c4[nH]c5ccc(Cl)cc5c4CCN3C2=O)cc1OC	Mdm2-MdmX inh 55 (no result: Jurkat NFkB inh) | Mdm2-MdmX conf inactive
O=C(O)CSc1nnc(-c2cccc(S(=O)(=O)N3CCOCC3)c2)n1-c1ccc(F)cc1	none
O=C(Nc1cccnc1Cl)c1cc([N+](=O)[O-])ccc1Cl	none
O=c1oc(-c2ccccc2Br)nc2ccccc12	Mdm2-MdmX inh 64.7 | Mdm2-MdmX conf 50.1 | FLuc counter 47.2
Cc1ccc(Cl)cc1N1CCN(C(=O)Cc2csc(Nc3nc(=S)[nH]c4ccccc34)n2)CC1	Mdm2-MdmX inh 55.3 (no result: Gli-Sufu antag) | Mdm2-MdmX conf inactive
CCN(CC)c1ccc(/C=N/Nc2ccc(C)cc2)c(O)c1	none (no result: Jurkat NFkB inh, 697 NFkB inh, Mdm2-MdmX inh)
Cc1ccc(S(=O)(=O)Nc2ccc(O)c3ccccc23)c(C)c1	none (no result: Jurkat NFkB inh, 697 NFkB inh, Mdm2-MdmX inh)
COc1ccc2cc(/C=C/C(=O)N3CCN(CC(=O)N4CCCCCC4)CC3)ccc2c1	none
Cc1ccc(C(C)C)c(OCC(O)CN2CCc3ccccc3C2)c1 (stereo not given)	none
O=C(/C=C/c1ccc2ccccc2n1)N1CCN(c2ccccc2)CC1	none
N#Cc1ccccc1OCC(=O)NNC(=O)CCC1CCCC1	none
Cc1ccc(C)c(-c2nnc(NC(=O)c3ccco3)o2)c1	none
N/C(=N\OC(=O)c1ccc(F)cc1)c1ccc(Br)cc1	Mdm2-MdmX inh 50.7 | Mdm2-MdmX conf inactive
COc1cccc(C(=O)Nc2nnc(-c3ccc(Cl)cc3)o2)c1	none
CC(C)C(=O)N1CCN(c2ccc(NC(=O)c3ccc4c(c3)OCCO4)cc2Cl)CC1	Mdm2-MdmX inh 60 | Mdm2-MdmX conf 80 | FLuc counter 65
CCOC(=S)SCC(=O)Nc1nc(-c2ccccc2)cs1	Mdm2-MdmX inh 60 | Mdm2-MdmX conf 57 | FLuc counter 100
CCOC(=O)c1sc(NNC(=O)c2ccc(C)cc2)nc1C	none
O=C(NC1CCCCC1)C(c1cccnc1)N(C(=O)CCl)c1ccccc1Cl (stereo not given)	Mdm2-MdmX inh 95 | Mdm2-MdmX conf 99 | FLuc counter 59
C/C(=N\NC(N)=S)c1ccccc1	none
N#C/C(=C\c1ccc(Cl)c([N+](=O)[O-])c1)c1ccccn1	Mdm2-MdmX inh 87 | Mdm2-MdmX conf inactive
COc1cc(OC)c(OC)cc1/C=C1\CCC/C(=C\c2cc(OC)c(OC)cc2OC)C1=O	Mdm2-MdmX inh 66.9 | Mdm2-MdmX conf 42.9 | FLuc counter 81.9
O=C(Nc1ccc(Cl)cc1)Nc1ccc(N2CCCC2)c(S(=O)(=O)Nc2ccccc2Cl)c1	Mdm2-MdmX inh 96, Shn3 inh set2 97 | Mdm2-MdmX conf 90 | FLuc counter inactive
